Data from PubChem BioAssay (NCI).
Compounds without any hit were thinned out: in the full panel of roughly 83,000, 20% have a hit.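 For each line, cells grew in 96-well plates with the test compound present at a single concentration for 48 hours.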 A number with no mark means an inactive call. Calls of active or inactive are those of the source. The calls were made as follows: active = growth percent below 10; inactive = the rest.

What was measured:
Assay in all cases: NCI-60 one-dose screen, 48 h (100 = growth as untreated, 0 = no growth, -100 = all killed)
Conditions in all cases: 10 µM unless noted
[1] = tested on: NCI-H23 lung
[2] = tested on: NCI-H226 lung
[3] = tested on: NCI-H322M lung
[4] = tested on: HOP-62 NSCLC
[5] = tested on: NCI-H460 lung
[6] = tested on: NCI-H522 lung
[7] = tested on: A549/ATCC NSCLC
[8] = tested on: 786-0 renal
[9] = tested on: COLO 205 colon
[10] = tested on: DU-145 prostate
[11] = tested on: K-562 leukemia
[12] = tested on: MALME-3M melanoma
[13] = tested on: MDA-MB-231 breast
[14] = tested on: RXF 393 renal
[15] = tested on: SF-268 CNS
[16] = tested on: SF-295 CNS
[17] = tested on: SF-539 CNS
[18] = tested on: UACC-257 melanoma
[19] = tested on: M14 melanoma

Compound	growth [1]	growth [2]	growth [3]	growth [4]	growth [5]	growth [6]	growth [7]	growth [8] [%]	growth [9]	growth [10]	growth [11]	growth [12]	growth [13]	growth [14]	growth [15]	growth [16]	growth [17]	growth [18]	growth [19]
Clc1nc2ccccc2nc1-c1nnc(C2CCCCC2)o1	86.3%	84.7%	97.8%	106%	97.5%	99%	98.4%	106	110%	91.3%	80.9%	95.2%	105%	87.6%	101%	106%	97.7%	96.7%	94.3%
Cc1cc(C)c(N2C(=O)CC(Nc3ccc(Cl)cc3Cl)C2=O)c(C)c1 (configuration not stated)	104%	107%	99.8%	104%	105%	93.6%	104%	102	124%	110%	102%	96.7%	102%	121%	106%	105%	96.8%	103%	103%
COc1cc(-c2nc3sccn3c2-c2ccnc(S(C)(=O)=O)n2)ccc1F	92.4%	94.5%	89.3%	108%	100%	93.4%	94.2%	102	114%	102%	89.6%	4.8% (active)	87%	84.5%	100%	98.6%	91.5%	96.1%	97.9%
CN1CCN(Cc2ccc(NC(=O)c3cncc(C#Cc4cnn5cccnc45)c3)cc2C(F)(F)F)CC1	-23.1% (active)	-14% (active)	19.8%	10.2%	3.16% (active)	-58.7% (active)	5.71% (active)	27.1	-56.6% (active)	6.94% (active)	-11.5% (active)	-16.7% (active)	5.29% (active)	-76.5% (active)	-5.38% (active)	56.7%	14.8%	44.5%	-43.9% (active)
Cc1ccc(NC(=O)N[C@@H](Cc2cc(F)cc(F)c2)C(=O)NC2C(=O)N3C[C@H](O)C[C@H]3C(=O)N3CCCC[C@H]3C(=O)N[C@@H](CO)C(=O)N3C[C@H](C)C[C@H]3C(=O)O[C@H]2C)c(F)c1 (some centres not stated)	28.2%	8.45% (active)	70.7%	48.3%	37.3%	26.9%	73.4%	93.6	-11.9% (active)	37.7%	27.9%	50.7%	38.8%	100%	35.5%	78.7%	43.5%	25.4%	58.4%
CC(C)(C)CC(C)(C)n1nnnc1C(Nc1nccs1)c1cc2cccc3ccc4cccc1c4c32 (configuration not stated)	102%	3.26% (active)	93.9%	89%	103%	96.8%	107%	102	114%	107%	111%	94%	97.2%	119%	94.8%	94.9%	92.7%	104%	111%
O=C(Nc1ccc(Br)cc1)Nc1nc2ccc([N+](=O)[O-])cc2s1	-21.9% (active)	-3.17% (active)	8.37% (active)	0.86% (active)	-3.34% (active)	3.86% (active)	5.83% (active)	11.2	-37% (active)	18.8%	2.8% (active)	-14.1% (active)	-5.42% (active)	-27.8% (active)	12.2%	-40.1% (active)	0.554% (active)	-16.8% (active)	2.06% (active)
O=C(NNc1nc2cc(F)ccc2n2cccc12)c1ccncn1	30%	13.2%	31.7%	20.5%	9.08% (active)	-6.6% (active)	14.7%	11	10.3%	18.6%	14.6%	27.6%	41.1%	30.3%	19.6%	12.1%	4.41% (active)	5.01% (active)	1.55% (active)
